Bim-Bfl-1: human Bim-Bfl-1 interaction inhibition. actives 0.12% (n = 190,000). inhibition, % at 10 µM. Bead-based flow cytometry, Bim-Bfl-1 binding inhibition. Q16548;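 also: 0% = wells without compound plus tracer and 100% = blocker peptide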
Target sequence (Q16548 whole entry, looked up): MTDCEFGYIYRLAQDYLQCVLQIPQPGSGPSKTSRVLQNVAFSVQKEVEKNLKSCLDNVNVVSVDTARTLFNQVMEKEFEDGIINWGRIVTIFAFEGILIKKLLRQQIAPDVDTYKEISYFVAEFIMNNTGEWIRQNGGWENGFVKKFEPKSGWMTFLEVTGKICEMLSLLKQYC
Bcl-2 Bim block: inhibitors of Bim-Bcl-2 interaction, human. inhibition, % at 10 µM. Bead-based flow cytometry, Bim peptide-Bcl-2 binding. AID 950. actives 0.06% (n = 190,000). P10415; in the data active = inhibition above about 40%;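 also: 0% = no compound wells with probe peptide and 100% = reference peptide inhibitor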
Target sequence (P10415 whole entry, looked up): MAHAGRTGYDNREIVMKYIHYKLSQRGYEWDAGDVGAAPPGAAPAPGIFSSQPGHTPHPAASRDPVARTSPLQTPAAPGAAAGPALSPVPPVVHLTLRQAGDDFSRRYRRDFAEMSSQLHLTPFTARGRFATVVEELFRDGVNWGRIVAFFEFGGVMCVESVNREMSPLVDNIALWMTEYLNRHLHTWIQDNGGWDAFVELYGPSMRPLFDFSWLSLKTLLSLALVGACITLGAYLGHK
Bim-Bcl-XL: disrupts Bim peptide binding to human Bcl-XL; Q07817; bead flow cytometry, fluorescence; inhibition, % at 10 µM; actives 0.04% (n = 190,000)
Target sequence (Q07817 whole entry, looked up): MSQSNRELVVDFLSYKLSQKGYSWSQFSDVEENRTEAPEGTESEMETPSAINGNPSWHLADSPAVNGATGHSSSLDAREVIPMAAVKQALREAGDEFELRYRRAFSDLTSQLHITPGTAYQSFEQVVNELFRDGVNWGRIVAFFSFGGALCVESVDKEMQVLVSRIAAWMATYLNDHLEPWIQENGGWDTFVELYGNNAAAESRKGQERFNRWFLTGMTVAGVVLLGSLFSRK
Bcl-B Bim block: inhibitors of Bim-Bcl-B interaction, human | Q9HD36 | AID 951 | bead-based flow cytometry, Bim peptide-Bcl-B binding | inhibition, % at 10 µM | actives 0.073% (n = 190,000);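 also: 0% = tracer peptide without compound and 100% = reference inhibitor peptide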
BCLXL inh: blocks human Bcl-xL binding to Bim BH3 peptide; Q07817; GST-Bcl-xL / FITC-Bim BH3 peptide fluorescence polarization; inhibition, % at 10.9 µM; actives 0.7% (n = 320,000);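 active = inhibition above the mean of all tested compounds plus 3 SD, cutoff set per campaign, cut at about 30% in these data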;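 also: 0% = DMSO wells and 100% = unlabeled Bim-BH3 peptide competitor; inhibitors lower millipolarization by displacing the labeled peptide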
Bim-Bcl-W: disrupts Bim peptide binding to human Bcl-W. Q92843. bead-based flow cytometry. inhibition, % at 10 µM. actives 0.02% (n = 190,000). AID 952;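 also: 0% = bound tracer without compound and 100% = peptide blocker; higher means less fluorescent Bim peptide bound to Bcl-W beads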
An asterisk follows results filed as active; . = no result given; + = active, no number. Compounds with a hit are over-represented: about 0.81% of the library has one in this group of screens. Rule as the data show it, unless noted: active = inhibition above about 40%.

SMILES | Bim-Bfl-1 | Bcl-2 Bim block | Bim-Bcl-XL | Bcl-B Bim block | BCLXL inh | Bim-Bcl-W
COc1ccc(Cl)cc1CN1CCN(c2nc(C)cc(C)c2C#N)CC1 | -14 | -10 | 0 | -9 | 78* | -1
COc1ccccc1-n1c(-c2cc(-c3ccc(F)cc3)n[nH]2)n[nH]c1=S | 38 | 44* | 16 | 24 | -13 | 47*
CC1CCN(C(=O)CN2C(=O)C(=O)N(C(C)C)C2=O)c2ccccc2S1 (configuration not stated) | . | . | . | . | -6 | .
O=C(CCN1C(=O)C2CC=C(Cl)CC2C1=O)NCc1ccco1 (configuration not stated) | -17 | -12 | -14 | -9 | 10 | 0
O=C(CSCc1ccccc1)NNc1c(F)c(F)cc(F)c1F | . | . | . | . | 4 | .
COc1ccc(Cn2c3ccc(OC)cc3c3nc4ccccc4nc32)cc1 | -4 | -7 | -6 | -7 | 19 | -4
COc1ccccc1O | . | . | . | . | 1 | .
CC(C)C(C(=O)O)N1C(=O)/C(=C/C=C/c2ccco2)SC1=S (configuration not stated) | -11 | -2 | -4 | -9 | 71* | 0
COCCNc1nc(-c2cc(C)n(CCc3ccc(OC)cc3)c2C)cs1 | 8 | 7 | 3 | 5 | 33* | 5
O=C(NCc1ccco1)Nc1ccc(OC(F)(F)F)cc1 | . | . | . | . | 30* | .
CN1/C(=C\C=C(/C#N)C(=O)Nc2ccc(Cl)cc2)C(C)(C)c2ccccc21 | 2 | -6 | 2 | -3 | -20 | 1
O=C(COc1ccc(-c2ccccc2)cc1)NNC(=O)Nc1ccccc1 | . | . | . | . | -9 | .
Cc1cc(C(=O)COc2cccc3cccnc23)c(C)n1C | -12 | -11 | -3 | -6 | 147* | 0
Nc1cccc(Nc2ccccc2)c1 | 3 | 2 | 5 | 9 | 50* | 5
CCOC(=O)Cn1c(=O)c(-c2cc(Br)ccc2N)nc2ccccc21 | . | . | . | . | 70* | .
COc1ccc(NC(=O)c2cccc(-c3ccc(O)cc3)c2)cn1 | . | . | . | . | 144* | .
CCN1/C(=C/C=C/c2oc3ccc4ccccc4c3[n+]2CC)Oc2ccc3ccccc3c21 | 35 | 8 | 45* | 0 | 80* | 26
O=C1CCCC(=O)C1C(=O)C1CCN(S(=O)(=O)c2ccccc2)CC1 | -3 | 0 | 0 | 0 | 0 | 0
COC(=O)CCC(=O)OC1(C)C(=O)C2=CN(C(CO)CO)C(c3ccc(OC)cc3)=CC2=C(Br)C1=O (configuration not stated) | . | . | . | . | 38* | .
CCc1cc(=O)oc2c(CN3CCN(C)CC3)c(O)ccc12 | . | . | . | . | 6 | .
CCCCn1c(-c2cccc(Br)c2)nc2cc3[nH]c(=O)c(C(C)C)nc3cc21 | . | . | . | . | 31* | .
O=[N+]([O-])c1c(NCCO)cc(N2CCC3(CC2)OCCO3)c2nonc12 | 0 | 4 | 1 | -1 | -1 | 0
CC(=O)OCCCNc1cc(Sc2ccc(C)cc2)c2nonc2c1[N+](=O)[O-] | -3 | 0 | -3 | -10 | 0 | 1
CC(C)(C)NC(=O)NC(=O)CN1CCc2ccccc21 | -1 | 1 | 3 | 0 | 2 | 5
Cn1c(=O)c(N)c2c3c(c(Br)ccc31)C(=O)c1ccccc1-2 | . | . | . | . | + | .
SMILES | Bim-Bfl-1 | Bcl-2 Bim block | Bim-Bcl-XL | Bcl-B Bim block | BCLXL inh | Bim-Bcl-W
Cc1ccc(CN2CC[C@H]3C=CCc4cccc(c43)C2)cc1 | . | . | . | . | 6 | .
CC1(C)N([O-])c2cc([N+](=O)[O-])ccc2[N+]1=O | . | . | . | . | 35* | .
O=S(=O)(CCN1CCCCC1)Oc1ccc(Cl)cc1Cl | . | . | . | . | 2 | .
O=C1N=C(N2C=CC(=C3C=CNC=C3)C=C2)/C(=C/N=NC(=O)c2ccccc2O)S1 | . | . | . | . | 99* | .
O=C(NCCC1=CCCCC1)C(=O)NCc1ccncc1 | -3 | 2 | 0 | -2 | 73* | 1
CC1=C(C(=O)OCc2ccccc2)C(c2cccc3ccccc23)NC(=O)N1CCCC(=O)O (configuration not stated) | . | . | . | . | -12 | .
Cc1ccc(C(=O)N2CCn3c(C)ccc3C2C)cc1 (configuration not stated) | -1 | 1 | -4 | -3 | 43* | -3
O=C(/C=C/c1ccc2c(c1)OCO2)N1CCN(c2n[nH]c(=O)[nH]c2=O)CC1 | . | . | . | . | 7 | .
CC(=O)OCCNc1cc(Sc2nc3ccccc3[nH]2)c2nonc2c1[N+](=O)[O-] | 44* | 2 | 0 | 0 | 14 | 9
COc1ccc2nc(N3CCCC3)c(C#N)cc2c1 | 0 | 0 | 0 | 0 | 74* | 0
CC1(C)NC(=O)N(CC(=O)OCC(=O)NC(=O)c2ccccc2)C1=O | . | . | . | . | -8 | .
O=C(CCc1nc(-c2ccccc2Cl)no1)NC1CCCCC1 | . | . | . | . | 3 | .
COc1ccccc1CCC(=O)OCC(=O)Nc1ccc(C(N)=O)cc1 | . | . | . | . | -1 | .
Nc1cc(C(F)(F)F)ccc1Nc1ccccc1 | -6 | -3 | -2 | -3 | 6 | 0
COC(CNC(=O)c1ccc2c3c(onc13)-c1ccccc1C2=O)OC | . | . | . | . | + | .
OCCC1CN(Cc2cccn2-c2ccccn2)CCN1Cc1ccccc1 (configuration not stated) | -8 | -11 | -3 | -1 | 4 | -2
CSc1nsc(/C=C/Nc2ccc(F)cc2)c1C#N | 0 | 1 | 0 | 0 | -5 | 3
COc1cc2[nH]c(=S)nc(NC3CCCC3)c2cc1OC | 27 | 18 | 44* | 27 | . | 31
CCOC(=O)C1=C(N)N(c2ccccc2Oc2ccccc2)C(=O)C1 | -1 | -1 | 0 | 1 | 5 | 2
COc1ccc(NC(=O)/C(C#N)=C/c2ccc[nH]2)c(OC)c1 | . | . | . | . | 21 | .
Cn1c(C(C#N)C2=C(Cl)C(=O)N(c3ccccc3)C2=O)nc2ccccc21 (configuration not stated) | -1 | -3 | -13 | -4 | 50* | 4
Cc1cccn2c(=O)c3cc(C(=O)NCc4cccnc4)c(=N)n(C(C)C)c3nc12 | 0 | -1 | -3 | 0 | 14 | 0
COc1ccc(OC)c(/C=C/c2nc3ccccc3[nH]c2=O)c1 | . | . | . | . | 78* | .
CC(C)(C)c1ccc(-c2nc(O)c(CC(=O)O)s2)cc1 | . | . | . | . | -1 | .
CN1CCc2c(sc3c2C(=O)NC(c2cccs2)N3)C1 (configuration not stated) | 1 | 1 | -2 | 2 | 32* | -1
Cc1ccc(S(=O)(=O)N2CCCN(C)c3nc4ccccc4nc32)cc1 | . | . | . | . | 38* | .
O=C(CCN1C(=O)/C(=C/c2ccccc2)SC1=S)NC1CCS(=O)(=O)C1 (configuration not stated) | . | . | . | . | 0 | .
CSC1=NSC2=NC(=O)/C(=C/c3coc4ccc(O)cc4c3=O)C(=N)N12 | 5 | 3 | 6 | 3 | 52* | 9
O=c1[nH]c(NCCO)nnc1Cc1ccccc1 | . | . | . | . | -2 | .
Cc1cccc(C)c1NC(=O)CSc1nnc(-c2cccnc2)o1 | -5 | -3 | -2 | -2 | 4 | -1
